Laboratory results from PubChem BioAssay AID720579 (National Center for Advancing Translational Sciences (NCATS), 2013).
The campaign covered roughly 310,000 compounds. About 1,900 (0.61%) were called active. Not shown: some 8% with an inconclusive outcome. Shown is part of a subset that was picked to be rich in actives. Unmarked numbers belong to inactive results. Calls come from the whole dose curve; tested in A549 cells.

Assay: qHTS for Stage-Specific Inhibitors of Vaccinia Orthopoxvirus: mCherry Reporter Primary qHTS; note: nearly all actives have a fitted effect of over 35% in size
Settings: Vaccinia virus mCherry reporter infection, fluorescence; series mostly up to 36.5 µM; activity change, negative = inhibition: at the top concentration
% is set by controls: 0 for no effect and ±100 for the full control effect; potency is the fitted concentration of half-maximal effect.

SMILES | Potency | activity change, negative = inhibition [%] | outcome
O=C(Nc1ccccn1)C1CCN(S(=O)(=O)c2ccccc2)CC1 |  | 14.8 | 
COc1ccc2c(c1)Cc1sc(NC(=O)c3ccccc3Br)nc1-2 | 11.2 µM (active) |  | 
CC(C)(C)CC(C)(C)NCC(O)COCCOc1ccc(Br)cc1 (centres undefined) | 12.6 µM (active) |  | 
CN(C(=O)c1cccc(NC(=O)Cc2ccc(NC(=O)C3CCN(C(=O)C4CCCCC4)CC3)cc2)c1)C1CCC1 |  |  | inactive
CCCCC(CCCC)c1ccc(C=Nc2ccc(/C=C/c3ccnc4ccccc34)cc2)cc1 |  | -8.04 | 
C/C=C/NNC(=O)Cc1ccc(OC)cc1 | 11.2 µM (active) |  | 
COc1ccc2sc(-c3ccc(N(C)C)cc3)c(-c3ccc4cc[nH]c4c3)c2c1 |  | -13.9 | 
Cc1cc2nc(-c3ccc(Cl)cc3)c(Cc3cccc(F)c3)n2c(C)c1Br |  | 24.4 | 
CC(C)Nc1ncnc2c1ncn2[C@H]1CN(Cc2ccncc2)C[C@@H](CO)O1 |  | 37.1 | 
COc1ccc2c(Cl)c(-c3nnco3)sc2c1 |  |  | inactive
O=C(CNC(=O)c1cccnc1)N/N=C/c1cccnc1 |  | -10.6 | 
O=C(N/N=C/c1ccc2c(c1)OCO2)c1ccc(Cn2cc([N+](=O)[O-])cn2)o1 |  | -29.5 | 
CC(C)n1ncc2c(C(=O)N3CCN(Cc4cccs4)CC3)cc(C3CC3)nc21 |  |  | inactive
CC(C)(C)c1cc(C(=O)N/N=C/c2ccc([N+](=O)[O-])s2)n[nH]1 | 11.2 µM (active) |  | 
COC(=O)Cc1ccc(OC2(C)CCN(Cc3ccc4c(c3)OCCO4)C2)cc1 (centres undefined) |  | -9.78 | 
CCc1nc2ccc(C(=O)Nc3cc(-c4ccccc4)ccc3OC)cn2c1N(CC)CC(=O)N(C)C |  | -14.5 | 
CCOC(=O)C1CCCN(C(=O)c2cc(-c3cccs3)oc2C)CC1 (centres undefined) |  | 49 | 
Brc1cccc[n+]1Cc1cccc(C[n+]2ccccc2Br)c1 |  | 31.5 | 
COc1cc(C=C(OC(C)=O)c2ccc3c(c2)OCO3)cc(OC)c1OC |  | 12.3 | 
S=C(c1ccccc1)N1CCCC1 |  | -10.8 | 
O=C(c1ccc(CS(=O)Cc2ccccc2Cl)o1)N1CCN(c2ccccc2)CC1 (centres undefined) |  | -6.54 | 
COc1ccc(NS(=O)(=O)c2ccc3oc(SCC(N)=O)nc3c2)cc1 | 3.55 µM (active) |  | 
CC(NC(=O)c1ccccc1)C(=O)Nc1ccccc1 (centres undefined) |  | -16.4 | 
COc1ccc(CC(=O)NC(C)CCc2ccccc2)cc1 (centres undefined) |  | 2.27 | 
CC(C)NC(=S)NN=C1CCCCCCCCCCC1 |  | -5.08 | 

SMILES | Potency | activity change, negative = inhibition [%] | outcome
Cc1nc2c(OCc3ccc(Cl)cc3)cccn2c1N(C)Cc1cccs1 |  | 13.2 | 
CCc1cccc(NC(=O)c2cc(-c3ccccc3)n[nH]2)c1 |  | -7.89 | 
CC(C)=CCc1c(O)c(CC=C(C)C)c2occ(-c3ccc(O)cc3)c(=O)c2c1O |  | -20.4 | 
COc1ccc(-c2ccc(C(=O)NCCN3CCOCC3)c3occc23)c(C)c1 |  |  | inactive
NC(=S)NN=C1CCCC(C(F)(F)F)C1 (centres undefined) | 10 µM (active) |  | 
COC(=O)[C@]12CCCCC=C1N(Cc1ccc3c(c1)OCO3)C(=O)[C@H](CC(=O)NCc1cccs1)C2 |  | -23.1 | 
O=[N+]([O-])c1ccc(/C=C/c2ccc3cccnc3c2)cc1 |  | 36.9 | 
COc1ccc(C(O)c2nc(-c3ccc4c(c3)OCO4)cs2)cc1 (centres undefined) |  |  | inactive
COc1ccc(Cc2nnc(N/N=C/c3ccccc3O)[nH]c2=O)cc1OC | 1.26 µM (active) |  | 
CCOC(=O)[C@]12CCCC=C1N(CCC1=CCCCC1)C(=O)[C@H](CC(=O)N1CCCCC1)C2 |  |  | inactive
CN1CC[C@H](c2c(O)cc(O)c3c(=O)cc(-c4ccccc4Cl)oc23)[C@H](O)C1 | 0.316 µM (active) |  | 
CCc1nc2ccc(C(=O)NC3CCN(Cc4ccccc4)CC3)cn2c1N(CC)CCOC |  | 28.2 | 
O=c1[nH]c(NCCO)nnc1Cc1ccc(Cl)cc1 |  |  | inactive
COc1ccc(/C=C/c2ccccn2)cc1OC |  | 21.9 | 
O=C(Nc1cccc2ccccc12)c1[nH]c(-c2ccccc2)c2c1C(=O)N(C1CC1)C2=O |  | -11.3 | 
Cc1ccc(SCc2c(C(=O)N/N=C/C3CC=CCC3)nnn2-c2nonc2N)cc1 (centres undefined) |  | -18.1 | 
Cc1ccccc1S(=O)(=O)N1[C@@H](c2cccc(Cl)c2)C(C(=O)OC(C)(C)C)=CC[C@H]1c1ccc(Cl)cc1 |  | 0.209 | 
CCCCCCCNc1ccc(/C=C/c2ccnc3ccccc23)cc1 |  | 33.6 | 
CC1=C(C(=O)Nc2ccccc2)S(=O)(=O)CCO1 | 0.891 µM (active) |  | 
CCN1C(=O)[C@H]2[C@@H](c3ccc(C(F)(F)F)cc3)N[C@]3(CCCN(Cc4ccc(Br)cc4)C3=O)[C@H]2C1=O |  | -26.8 | 
O=C(C[C@H]1C[C@H](C(=O)N2CCOCC2)[C@@]2(CCC3CCCC3)c3[nH]c4ccc(Cl)cc4c3CCN2C1=O)NCc1ccco1 | 7.08 µM (active) |  | 
CC(C)NC(=O)C1(C)CCCCCN1C(=O)c1ccc(-c2ccccc2)cc1 (centres undefined) |  |  | inactive
CC(O)(c1cccc(F)c1)c1nc(-c2ccc3c(c2)OCO3)cs1 (centres undefined) |  | 6.58 | 
CC(=O)Nc1ccc(C=CC(=O)c2ccc([N+](=O)[O-])cc2)cc1 |  | -0.232 | 
